Shown are actives, neighbours in structure and some others; about 19% of the full set was active somewhere.
DT40 TDP1 CPT – qHTS for Inhibitors of human tyrosyl-DNA phosphodiesterase 1 (TDP1): qHTS in cells in presence of CPT | 420,000 compounds, 12% hits | chicken DT40 Tdp1-/-;hTDP1 cells + 20 nM CPT, ATP luminescence, 48 h | Potency, µM (highest dose often 46.2 µM), for the others: at the top dose activity change, negative = growth inhibition, most hits filed as inhibitors | AID 686979, 2013; further: potency means the concentration at half of the fitted maximal effect; nearly all actives have a fitted effect of over 55% in size
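Chicken DT40 Tdp1-/- cells complemented with human TDP1, 400 cells/well, exposed to compounds plus 20 nM camptothecin for at least 48 h at 37 C; viability read as ATP content by CellTiter-Glo luminescence.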
IL1B secr inh – qHTS for Inhibitors of Inflammasome Signaling: IL-1-beta AlphaLISA Primary Screen; AID 743279, 2014; activity change, % at 57.5 µM; THP-1 LPS/ATP IL-1B secretion, AlphaLISA, 16 h; active compounds read low; 360,000 compounds, 4.7% hits; in the data active means activity change below about -50%; inconclusive means mostly about -30% to -49%
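Secreted IL-1B measured by AlphaLISA bead assay after 16 h compound exposure of THP-1 cells; compounds (final up to 57.5 uM) added 1 h before LPS (250 ng/mL) and ATP (1.25 mM) stimulation; lower signal means less secretion.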
ELG1 DNA repair – qHTS screen for small molecules that inhibit ELG1-dependent DNA repair in human embryonic kidney (HEK293T) cells expressing luciferase-tagged ELG1. HEK293T ELG1-luciferase reporter, luminescence, 16 h; DNA damage induced by 5-fluorouridine. Potency, µM (highest dose often 46.1 µM), without a hit: at the top dose activity change, negative = inhibition, most hits filed as inhibitors. 330,000 compounds, 2.3% hits. AID 504467, 2011; further: potency means the concentration at half of the fitted maximal effect; nearly all actives have a fitted effect of over 55% in size
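5-Fluorouridine DNA damage + compound/DMSO, 2,000 cells/well, 16 h, 37 °C/5% CO2. ONE-Glo, 30 min RT, luminescence. Readout = decrease in reporter signal.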
HT1080-NT tox – qHTS for induction of synthetic lethality in tumor cells producing 2HG: qHTS for the HT-1080-NT fibrosarcoma cell line. 360,000 compounds, 1.6% hits. HT-1080-NT fibrosarcoma viability, CellTiter-Glo ATP luminescence, 48 h. Potency, µM (highest dose often 46.1 µM), inactives show at the highest dose activity, negative = less viability, actives largely listed as cytotoxic;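 further: NT is the 2HG producing partner of a matched IDH1 knockdown line; potency means the concentration at half of the fitted maximal effect; 0% = DMSO-treated cells and -100% = media-only wells without cells; nearly all actives have a fitted effect of over 55% in size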
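Compounds were tested in concentration-response format on HT-1080-NT cells for 48 hours at 37 degrees C. Cell viability came from CellTiter-Glo luminescence; curves were classified by r2, response magnitude and activity.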
HT1080 IDH1KD tx – qHTS for induction of synthetic lethality in tumor cells producing 2HG: qHTS for the HT-1080-IDH1KD cell line; HT-1080 IDH1 knockdown viability, ATP luminescence, 48 h; Potency, µM (highest dose often 46.1 µM), inactives show at the top dose activity, negative = toxicity, most hits filed as cytotoxic; 360,000 compounds, 2% hits; AID 686971, 2013;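 further: potency means the concentration at half of the fitted maximal effect; 0% = DMSO wells and -100% = cell-free medium wells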
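CellTiter-Glo luminescence after 48 h compound exposure at 37 degrees C of IDH1-knockdown HT-1080 cells in 5% FBS RPMI. %Activity scaled between DMSO wells and cell-free media wells, with curves fitted and assigned curve classes.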
TDP1 cell noCPT – qHTS for Inhibitors of human tyrosyl-DNA phosphodiesterase 1 (TDP1): qHTS in cells in absence of CPT; DT40 Tdp1-/- hTDP1 cells, no CPT, ATP luminescence, 48 h; Potency, µM (top dose mostly 46.2 µM), inactives show at the top dose activity change, negative = growth inhibition, most hits filed as inhibitors; 420,000 compounds, 15% hits; AID 686978, 2013; further: potency means the concentration at half of the fitted maximal effect; nearly all actives have a fitted effect of over 55% in size
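Growth of hTDP1-complemented DT40 Tdp1-knockout cells is measured by ATP luminescence after at least 48 hr compound exposure at 37 °C, with DMSO substituting for the 20 nM CPT used in the parallel screen.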
The depositor's hits bear a star; ? = inconclusive; · = no result given; [ ] = another dose, or the depositor's remark. Unless noted, the call rests on the fitted dose curve; in most records, active means well fitted curve in the direction sought with a large enough effect; inconclusive means small, poorly fitted or top-dose-only effect, or another doubt; inactive means no such curve, though single readings can be large; an effect the other way counts as inactive or inconclusive. Unless noted, on the % scale 0 is the no-effect control and ±100 the full control effect.

SMILES	DT40 TDP1 CPT	IL1B secr inh	ELG1 DNA repair	HT1080-NT tox	HT1080 IDH1KD tx	TDP1 cell noCPT
CCOC(=O)COc1cc(N2C(=O)CSCC2=O)c(Cl)cc1Cl	-8%	-99*	-1%	6%	0%	-4%
CCOc1cc(C(=O)NCc2ccc3c(c2)CCN3C(=O)CC)cc(OCC)c1OCC	-10%	·	·	·	·	-19%
Cc1cc2nc(-c3cc(NC(=O)c4cc5ccccc5o4)ccc3Cl)oc2cc1C	?	·	·	·	·	16µM*
CC1CCCN(S(=O)(=O)c2ccc(C(=O)NC(C)c3ccccc3)cc2)C1 (stereo unspecified)	?	-13	-18%	-10%	-6%	-28%
CCOc1ccccc1NC(=O)Cn1c(=O)n(-c2ccccc2)c(=O)c2oc3ccccc3c21	?	17	-6%	10%	3%	?
Cc1ccc(C(=O)N/N=C/c2cc(Br)ccc2O)cn1	4.1µM*	185	?	?	?	5.2µM*
CCN1CCCC1CNC(=O)c1cnn(-c2ncc3c(n2)-c2ccc(OC)cc2CC3)c1C1CC1 (stereo unspecified)	15%[9.04 µM]	·	·	·	·	-21%
COc1ccc(NC(=O)CSc2nc(O)c(C/C=C/c3ccccc3)c(=O)[nH]2)cc1	-2%	·	·	·	·	-28%
COC(=O)c1ccc(CNC(=O)Cn2cnc3c(SC)nc(N)nc32)cc1	23µM*	43	?	-7%	0%	?
CSc1ncccc1C(=O)N1CCCC(CCC(=O)NCc2ccc(F)c(F)c2)C1 (stereo unspecified)	?	0	5%	-12%	-7%	?
CSc1ccc(OC2(C)CCN(Cc3ccc(OC(C)C)cc3)C2)cc1 (stereo unspecified)	?	-10	·	?	?	?
Cn1c(=O)c2c(nc(N3CCCCCC3)n2CCSc2nc3ccccc3o2)n(C)c1=O	7.3µM*	32	-12%	-6%	-2%	23µM*
COc1ccc(-c2onc(C)c2C)cc1S(=O)(=O)Nc1cccc(C#N)c1	23µM*	·	·	·	·	21µM*
Cc1ccc(C)c(Cn2nc(-c3ccccc3)ccc2=O)c1	?	-75*	?	?	-29%	?
CCCNC(=O)Cn1nc(-c2ccc(C)c(C)c2)c2cnc3ccc(F)cc3c21	?	·	·	·	·	-21%
Cc1c(C(=O)N/N=C/c2ccc(N(C)C)cc2)[nH]c2ccc(Cl)cc12	5.8µM*	52	4%	5.8µM*	?	5.8µM*
CC(C)(C)c1ccc(CC(=O)N2CCC2(C)C(=O)Nc2ccc3[nH]ncc3c2)cc1 (stereo unspecified)	15µM*	-1	·	6%	2%	9.2µM*
Cc1ccc(C(=O)NCC(=O)OC(C)C(=O)Nc2ccc(N(C)C)cc2)cc1C (stereo unspecified)	7%	12	30%	-2%	-5%	-1%
COc1ccc(N2CCN(C(=O)c3c4c(nc5ccccc35)C(=O)N(C3CCCCC3)C4)CC2)cc1	15µM*	·	·	·	·	16µM*

Bioassay records: PubChem, National Center for Advancing Translational Sciences (NCATS)
